From PubChem BioAssay (NCI)
About 79,000 compounds went through this panel and 15% of them were active in at least one assay; those are over-represented in the sample as a whole. Cut-off read from the data, not from the text of the source: active = growth inhibition above about 70%; inactive = the rest.

Tests used:
[1] = NCI Yeast Anticancer Drug Screen. Data for the rad50 strain (AID 155);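 note: 0% = growth of vehicle-only cultures of the same strain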; details: S. cerevisiae rad50 strain growth inhibition; at 50.0 µM; stronger effect = higher value
Outline: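 Growth of the mutant yeast was measured after compound exposure and referenced to vehicle-treated cultures.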

[2] = NCI Yeast Anticancer Drug Screen. Data for the mec2-1 strain (AID 157); details: S. cerevisiae mec2-1 strain, at 50.0 µM, stronger effect = higher value
Outline: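 Vehicle-treated cultures served as reference for growth inhibition of compound-exposed mec2-1 yeast.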

[3] = NCI Yeast Anticancer Drug Screen. Data for the sgs1 mgt1 strain (AID 161);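 note: 0% = growth of cultures given vehicle only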; details: S. cerevisiae sgs1 mgt1 strain, at 50.0 µM, stronger effect = higher value
Outline: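 Genetically altered yeast, compound exposure, growth inhibition relative to vehicle.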

[4] = NCI Yeast Anticancer Drug Screen. Data for the cln2 rad14 strain (AID 165);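 note: 0% = growth equal to vehicle treated cultures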; details: S. cerevisiae cln2 rad14 strain, at 50.0 µM, stronger effect = higher value
Outline: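 Each compound was tested on cln2 rad14 yeast. Inhibition of growth was calculated against vehicle-exposed controls.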

[5] = NCI Yeast Anticancer Drug Screen. Data for the bub3 strain (AID 167); details: S. cerevisiae bub3 mutant strain, at 50.0 µM, stronger effect = higher value
Outline: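 Whole-cell yeast assay. The mutant strain was incubated with compounds, and growth inhibition was determined by comparison with vehicle-treated cells.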

[6] = NCI Yeast Anticancer Drug Screen. Data for the mlh1 rad18 strain (AID 175); details: S. cerevisiae mlh1 rad18 strain growth inhibition; at 50.0 µM; stronger effect = higher value
Outline: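 Vehicle-treated cultures served as the reference for growth inhibition in a yeast strain carrying DNA damage repair alterations exposed to each compound.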

Measured: growth inhibition

CC1(C)CCc2c(cc3c(c2O)CCC(C)(C)O3)O1
inactive: [1] 4.6% | [2] 7.6% | [3] -10.7% | [4] 12.9% | [5] 9.05% | [6] 8.45%

COc1cc2c3cc1Oc1c(O)c(OC)cc4c1C(Cc1ccc(O)c(c1)Oc1ccc(cc1)CC3N(C)CC2)N(C)CC4 (centres undefined)
inactive: [1] -22.1% | [2] -47.2% | [3] -33.6% | [4] -5.4% | [5] -24.5% | [6] -13%

O=CC(=O)c1ccc(Br)cc1
inactive: [1] 13.7% | [2] 19.2% | [3] 13.2% | [4] -1.05% | [5] -7.15% | [6] 19.4%

S=C(NCN1CCOCC1)NCN1CCOCC1
inactive: [1] -14.8% | [2] 5.75% | [3] -5.2% | [4] -2.7% | [5] 2.05% | [6] -16%

O/N=C1/COC(C(F)(F)F)(C(F)(F)F)C1
inactive: [1] -14.3% | [2] -25.4% | [3] -16.9% | [4] -38.2% | [5] -5.7% | [6] -45.5%

CC(C)(C)OC(=O)N(CCCCNC(=O)c1ccccc1)CCCNC(=O)c1ccccc1
inactive: [1] 13.4% | [2] -8.5% | [3] -30% | [4] -26.5% | [5] -36.5% | [6] -64%

Cc1ccc(Cl)cc1NC(=O)Oc1ccc(C(C)(C)C)cc1Br
inactive: [1] 54.3% | [2] 57.1% | [3] 11.7% | [4] 1.5% | [5] 19.9% | [6] 60.2%

c1ccc(C2CCCN2)cc1 (centres undefined)
inactive: [1] 6% | [2] -12.4% | [3] -11% | [4] 6.25% | [5] -1.4% | [6] 4%

CC(C)CC(NC(=O)CN1C(=O)c2ccccc2C1=O)C(=O)O (centres undefined)
inactive: [1] -10.3% | [2] -41.6% | [3] 7.4% | [4] 3.2% | [5] -17% | [6] -24.1%

CCOC(=O)C(C)(C(C)=O)c1nc(=S)[nH]c(=S)[nH]1 (centres undefined)
inactive: [1] 4.2% | [2] 7.55% | [3] 2.1% | [4] -19.8% | [5] 7.25% | [6] -5.1%

COCn1cnc2c(=O)n(-c3ccc(OC)cc3)c(=S)n(-c3ccc(OC)cc3)c21
inactive: [1] 21.1% | [2] -13.7% | [3] -28.9% | [4] -2.65% | [5] -21.4% | [6] -53.1%

COc1ccc(NC(=O)CC(=O)N/N=C(/C)c2cc3cc(N=Nc4ccccc4Cl)ccc3oc2=O)cc1
inactive: [1] 11.3% | [2] 14.2% | [3] 24.1% | [4] 34% | [5] -11.8% | [6] -10.2%

CCCCCCCCCCCCCCCC(=O)OCC(=O)O
inactive: [1] 14.7% | [2] -16.4% | [3] 23.2% | [4] 10.3% | [5] 15.2% | [6] 1.3%

O=C1c2ccccc2C(=O)c2c1nnn2-c1ccccc1
inactive: [1] 41.7% | [2] 5.95% | [3] 21.2% | [4] -4.45% | [5] 17.2% | [6] -2.15%

CCOC(=O)CCC(NC(=O)c1ccc(N=Cc2nc3ccccc3nc2-c2ccccc2)cc1)C(=O)OCC (centres undefined)
inactive: [1] 4.35% | [2] 0.95% | [3] 6.8% | [4] 14.5% | [5] 11.8% | [6] -7.7%

NC(=S)NN/C=C(\C=Nc1ccccc1)[N+](=O)[O-]
inactive: [1] 8.15% | [2] -3.3% | [3] 4.15% | [4] 0.4% | [5] 0.15% | [6] 1%

O=C(CC1Sc2ccccc2NC1=O)Nc1cc(Cl)ccc1Cl (centres undefined)
inactive: [1] -2.6% | [2] -18.3% | [3] -4.55% | [4] 25.3% | [5] 8.7% | [6] -1.45%

CCN(CC)C(=O)CCC(=O)O
inactive: [1] 0.4% | [2] -13.3% | [3] -14.7% | [4] 3.3% | [5] 0.55% | [6] 24.7%

C=C1C(=O)O[C@H]2C[C@@H]1C(=O)C/C(C)=C/CC/C(C)=C/CC[C@@]2(C)OCSC
inactive: [1] 18.9% | [2] -5% | [3] 39% | [4] 26.9% | [5] 9.85% | [6] 13.7%
